Source: PubChem BioAssay AID1159580 (chemical genetic matrix, 2015)
Several values for one entry are separate records, joined by “and”; a condition that tells them apart may be missing. Equal values may be shown once. The campaign covered roughly 5,500 compounds. About 2,000 (36%) were called active. Another 18% or so got no clear call; they are omitted. Cut-off read from the data, not from the text of the source: active = normalized growth mostly below about 0.91 (no sharp cut-off); inconclusive = no clear call, values can overlap the other calls; inactive = mostly above about 0.92. The list shows a part of the results.

Assay: chemical genetic growth profiling, strain panel (AID 1159580);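 note: tested at 20 µM; growth read once vehicle control cultures reached saturation at 30 °C; 1 = growth at the plate median or of vehicle wells; lower values mean less growth of the strain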
Settings: S. cerevisiae deletion strains, growth OD

Measured: normalized growth

C[C@H]1CC2C([C@@H](O)C[C@@]3(C)C2CC[C@]3(O)C(=O)CO)[C@@]2(C)C=CC(=O)C=C12 (stereo partly specified)
inactive: locus YAL013W, strain DEP1, hits give low values 0.994 | locus YAL021C, strain ccr4, hits give low values 1.01 | locus YAL026C, strain drs2, hits give low values 1.02 | locus YAL030W, strain snc1, hits give low values 1 | locus YBL061C, strain skt5, hits give low values 0.991 | locus YBR009C, strain hhf1, hits give low values 1.01 | locus YBR021W, strain FUR4, hits give low values 0.972 | locus YBR023C, strain chs3, hits give low values 1.01 | locus YBR171W, strain sec66, hits give low values 0.993 | locus YBR229C, strain ROT2, hits give low values 0.993 | locus YBR231C, strain swc5, hits give low values 0.977 | locus YBR279W, strain paf1, hits give low values 1.01 | locus YCL011C, strain gbp2, hits give low values 1.03 | locus YCL016C, strain dcc1, hits give low values 1.01 | locus YCL029C, strain bik1, hits give low values 1.03 | locus YCL061C, strain MRC1, hits give low values 0.999 | locus YCL069W, strain vba3, hits give low values 0.993 | locus YCR088W, strain abp1, hits give low values 1 | locus YDL005C, strain med2, hits give low values 0.987 | locus YDL035C, strain GPR1, hits give low values 0.993 | locus YDL040C, strain nat1, hits give low values 1 | locus YDL074C, strain BRE1, hits give low values 1.02 | locus YDL101C, strain DUN1, hits give low values 1.01 | locus YDL134C, strain PPH21, hits give low values 0.996 | locus YDL185W, strain tfp1, hits give low values 1.01 | locus YDL192W, strain arf1, hits give low values 1.01 | locus YDR001C, strain nth1, hits give low values 1 | locus YDR069C, strain doa4, hits give low values 0.994 | locus YDR101C, strain arx1, hits give low values 1.02 | locus YDR137W, strain rgp1, hits give low values 0.993 | locus YDR150W, strain NUM1, hits give low values 0.988 | locus YDR159W, strain sac3, hits give low values 1.01 | locus YDR162C, strain NBP2, hits give low values 0.995 | locus YDR195W, strain ref2 0.934 | locus YDR297W, strain sur2, hits give low values 0.987 | locus YDR318W, strain mcm21, hits give low values 1.03 | locus YDR334W, strain swr1, hits give low values 0.997 | locus YDR335W, strain msn5, hits give low values 1 | locus YDR388W, hits give low values 1.02 | locus YDR392W, strain spt3, hits give low values 1.02 | locus YDR502C, strain sam2, hits give low values 1.01 | locus YEL003W, strain gim4, hits give low values 0.984 | locus YEL037C, strain rad23, hits give low values 1 | locus YEL061C, strain CIN8 (second series), hits give low values 1.01 | locus YEL061C, strain CIN8, hits give low values 0.993 | locus YER015W, strain faa2, hits give low values 1.01 | locus YER016W, strain bim1, hits give low values 1 | locus YER110C, hits give low values 1.01 | locus YER111C, strain swi4, hits give low values 1 | locus YER155C, strain BEM2 (second series), hits give low values 0.989 | locus YER155C, strain BEM2, hits give low values 0.996 | locus YER167W, strain BCK2, hits give low values 0.996 | locus YFR010W, strain ubp6, hits give low values 0.982 | locus YGL078C, strain dbp3, hits give low values 1.02 | locus YGL086W, strain mad1, hits give low values 0.999 | locus YGL167C, strain pmr1, hits give low values 0.988 | locus YGL173C, strain kem1, hits give low values 0.986 | locus YGL227W, strain vid30, hits give low values 0.992 | locus YGL240W, strain doc1, hits give low values 0.972 | locus YGL248W, strain PDE1, hits give low values 1 | locus YGL253W, strain hxk2, hits give low values 0.997 | locus YGR078C, strain PAC10, hits give low values 0.984 | locus YGR135W, strain pre9, hits give low values 1.04 | locus YGR229C, strain SMI1, hits give low values 0.986 | locus YGR252W, strain gcn5, hits give low values 0.947 | locus YHR013C, strain ard1, hits give low values 0.997 | locus YHR027C, strain rpn1, hits give low values 1 | locus YHR030C, strain SLT2, hits give low values 0.994 and 1.07 | locus YHR079C, strain IRE1 (second series), hits give low values 1.02 | locus YHR079C, strain IRE1, hits give low values 1.07 | locus YHR094C, strain hxt1, hits give low values 1.02 | locus YHR129C, strain ARP1, hits give low values 1 | locus YHR142W, strain chs7, hits give low values 0.997 | locus YHR200W, strain rpn10, hits give low values 1.01 | locus YIL066C, strain RNR3, hits give low values 1 | locus YIL073C, strain SPO22, hits give low values 1.01 | locus YIL125W, strain kgd1, hits give low values 1 | locus YIR030C, strain dcg1, hits give low values 1.02 | locus YJL092W, strain hpr5, hits give low values 0.989 | locus YJL095W, strain BCK1 (second series), hits give low values 0.997 | locus YJL095W, strain BCK1, hits give low values 1.03 | locus YJL115W, strain asf1, hits give low values 1 | locus YJL129C, strain trk1, hits give low values 0.987 | locus YJL134W, strain LCB3, hits give low values 1 | locus YJL154C, strain vps35, hits give low values 1.01 | locus YJL164C, strain tpk1, hits give low values 1.01 | locus YJL166W, strain qcr8, hits give low values 0.97 | locus YJL168C, strain set2, hits give low values 1.01 | locus YJL187C, strain SWE1 (second series), hits give low values 1.01 | locus YJR043C, strain POL32, hits give low values 1.01 | locus YJR066W, strain TOR1, hits give low values 1.02
